Source: PubChem BioAssay (ICCB-Longwood Screening Facility, Harvard Medical School)
fixLJ activator = activators of Burkholderia fixLJ two-component system, primary screen, B. multivorans, GFP reporter. 29,000 tested, 0.3% active. AID 1918990, 2023. B. multivorans fixK-promoter GFP reporter, 18 h; active compounds read high. z-score (test concentration not listed);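 active = replicate mean overnight rise in green fluorescent reporter signal, 3 or more SD over negative controls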
* = called active by the depositor. The entries come from a sample that favours hits as a whole.

SMILES	fixLJ activator
COc1cccc(-n2c(/C=C\c3ccc(Cl)cc3)nc3ccccc3c2=O)c1	0.01
Cc1ccccc1-n1c(/C=C/c2ccc(N(C)C)cc2)nc2ccccc2c1=O	21*
Cc1ccccc1-n1c(/C=C/c2c(C)[nH]c3ccccc23)nc2ccccc2c1=O	-0.55
COc1cccc(C2CN(c3ncccc3C#N)C3C4CCN(CC4)C23)c1 (stereo not drawn)	-1.3
N#CC1(c2ccccc2)CCN(C(=O)c2cncc(=O)[nH]2)CC1	-2.4
